Only some compounds are listed: those with a hit (about 0.3% of all), similar ones and a draw of the others.
hcGAS lum: Primary biochemical luminescence assay for human cyclic GMP-AMP synthase inhibitors. Q8N884. recombinant h-cGAS, ATP depletion, Kinase-Glo luminescence. inhibition, % at 12.5 µM. hit rate 0.081% among 290,000. AID 1259398, 2018
Target sequence (Q8N884 whole entry, looked up): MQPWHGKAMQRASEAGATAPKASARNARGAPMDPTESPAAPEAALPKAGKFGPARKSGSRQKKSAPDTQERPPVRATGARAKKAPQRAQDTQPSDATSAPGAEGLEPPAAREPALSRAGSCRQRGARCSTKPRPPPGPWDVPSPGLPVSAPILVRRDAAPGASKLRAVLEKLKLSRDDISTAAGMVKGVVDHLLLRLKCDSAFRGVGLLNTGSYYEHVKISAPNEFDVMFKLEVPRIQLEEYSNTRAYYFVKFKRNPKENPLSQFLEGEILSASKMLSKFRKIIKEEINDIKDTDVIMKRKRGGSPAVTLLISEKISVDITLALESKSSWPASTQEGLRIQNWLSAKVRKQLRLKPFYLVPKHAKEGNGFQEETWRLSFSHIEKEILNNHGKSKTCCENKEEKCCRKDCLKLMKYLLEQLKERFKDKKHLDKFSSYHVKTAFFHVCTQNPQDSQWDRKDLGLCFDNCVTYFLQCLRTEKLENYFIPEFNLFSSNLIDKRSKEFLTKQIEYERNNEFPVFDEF
mcGAS inh: cyclic GMP-AMP synthase inhibitors, mouse, primary biochemical chemiluminescence. inhibition, % at 12.5 µM. hit rate 0.15% among 160,000. recombinant cGAS, Kinase-Glo ATP depletion luminescence. Q8C6L5
NPYLR7 agonist: agonists of mosquito NPYLR7 receptor, primary screen, cell-based, Aedes aegypti, calcium fluorescence, mosquito biting behavior; Aedes aegypti neuropeptide Y-like receptor 7 (NPYLR7); HEK293T NPYLR7/Galpha15, GCaMP6s calcium fluorescence; activation, % at 10 µM; hit rate 0.15% among 270,000; in the data active = activation above about 40%
Of the large screens only hits and unclear results are named; the others gave an inactive call; ! = a repeat was not active. Cut-off read from the data, not from the text of the source, unless noted: active = inhibition above about 40%; inactive = the rest.

N#CC(C#N)=Cc1cn[nH]c1-c1cc2ccccc2o1	mcGAS inh 46
Cc1cc(C)nc(N2C[C@H]3OC(=O)N(Cc4ccccn4)[C@H]3C2)n1	none (no result: mcGAS inh)
COc1ccc(OC)c(CCNc2nc3cnc(-c4cc(OC)c(OC)c(OC)c4)cc3n2C)c1	NPYLR7 agonist 70
Cc1cc(-c2ccccc2)cc2c3ccccc3c3ccccc3[n+]12	hcGAS lum 41
CC(=O)Nc1ccc(NC(=O)CSc2nc3c(-c4ccccc4)c(C)nn3c(=O)[nH]2)cc1	none
O=C(COc1cccc(Cl)c1)Nc1ccc2[nH]cc(CCN3CCN(c4cccc(C(F)(F)F)c4)CC3)c2c1	none
Cc1cc(C(=O)CN2C(=O)NC3(CCC(C(C)(C)C)CC3)C2=O)c(C)n1-c1nccs1 (stereo not drawn)	none
O=C(O)c1c[nH]c2c(ccc3ccccc32)c1=O	mcGAS inh 42.3
COc1ccc(CCN2C3CCC2CC(NC(=O)C24CC[C@@](C)(C(=O)O2)C4(C)C)C3)cc1OC (stereo partly drawn)	none
COc1cccc(C2CN(C(=O)CC(C)(C)C)CC2C(=O)NCc2ccccn2)c1OC (stereo not drawn)	hcGAS lum active (no result: mcGAS inh)
O=C1/C(=C/c2cc3cc(Br)ccc3o2)Oc2c1ccc(O)c2CN1CCCC1	none
CCOC(=O)Cc1cc(=O)n2[nH]c(-c3ccc(Br)cc3)cc2n1	none (no result: mcGAS inh)
CCn1c(C)ccc(C(=O)N(CCN2CCCCCC2)C(C)C)c1=O	none (no result: mcGAS inh)
CCOc1ccccc1NC(=O)c1cc(S(=O)(=O)NCCc2ccc(Cl)cc2)ccc1F	none (no result: mcGAS inh)
Cc1ccc2c(c1)CCN1C(=O)CN(C(=O)c3c(F)c(F)cc(F)c3F)CC21 (stereo not drawn)	none
O=C(Nc1ccc(Cl)cn1)c1[nH]ncc1[N+](=O)[O-]	hcGAS lum 60 (no result: mcGAS inh)
CC[n+]1c(-c2ccccc2)c2cc(N)ccc2c2ccc(N)cc21	hcGAS lum 56! (no result: mcGAS inh)
CNC(=O)COC(=O)c1ccoc1CN1c2ccccc2CC1C (stereo not drawn)	none (no result: mcGAS inh)
O=C1NC(=S)N(c2ccc3ccccc3c2)C(=O)/C1=C/c1ccc(-c2cccc(C(=O)O)c2)o1	hcGAS lum 56, mcGAS inh 81
CSC(C)C(=O)Nc1ccc(I)cc1 (stereo not drawn)	none
Cc1cc(C(F)(F)F)c(C#N)c(SCC(=O)NC(C)C)n1	none (no result: mcGAS inh)
CCN1C(=O)/C(=C2\SC(=S)NC2=O)c2ccccc21	none
CC(NCC1CNc2ccnn2C1)c1cc2ccccc2o1 (stereo not drawn)	none (no result: mcGAS inh)
CCOc1ccccc1NC(=O)N1CC(=O)N2CCc3c(F)cccc3C2C1 (stereo not drawn)	none
Nc1nc(Cl)nc2c1ncn2[C@@H]1O[C@H](CO)[C@@H](O)[C@H]1O	NPYLR7 agonist 76 (no result: mcGAS inh)
Cc1nc(C)c(CS(=O)CC(=O)N(C)Cc2cccs2)s1 (stereo not drawn)	none (no result: mcGAS inh)
C=CCN1C(=O)C(Cc2ccc(OC)cc2)S/C1=N\N=C/c1ccco1 (stereo not drawn)	none
COc1cc(NC(=O)N2CC(=O)N3CCc4c(F)cccc4C3C2)cc(OC)c1OC (stereo not drawn)	NPYLR7 agonist 43.2
COCCN1C(=O)/C(=C/c2ccc(O)c(OC)c2)SC1=S	none (no result: mcGAS inh)
CCOC(=O)C1CCN(c2nc3c(-c4cccc(C(F)(F)F)c4)nnn3c3ccccc23)CC1	none
O=C(O)CN1C(=O)/C(=C/c2cc(Br)c(O)c(Br)c2)SC1=S	NPYLR7 agonist 250.8
CCOc1ccc(N(C)C(=O)c2cc(C(N)=O)cs2)cc1	none (no result: mcGAS inh, NPYLR7 agonist)
O=C1CCNC(=S)N1Cc1ccccc1CN1CCCCC1	none (no result: mcGAS inh)
CCOc1cc(/C=C2/C(=N)N3C=CSC3=NC2=O)cc(Br)c1OC(=O)c1ccco1	none
CCn1c(O)c(C=Nc2c(C#N)c(C)c(C)n2C2CCCCC2)c(=O)n(CC)c1=S	NPYLR7 agonist 69.0
CCOC(=O)c1c(-c2ccc(C)cc2)csc1N=Cc1nc(-c2ccccc2)oc1O	none
Cc1c2c(nc3cc4c(cc13)OCO4)CCc1ccccc1-2	hcGAS lum 46.7 (no result: mcGAS inh)
CC1(C(=O)NS(=O)(=O)c2cccc(C#N)c2)CCN1C(=O)Cc1cccc2ccccc12 (stereo not drawn)	none (no result: mcGAS inh)
COc1ccc(Cl)cc1Nc1nnc(-c2cc3c(ccc4ccccc43)oc2=O)s1	NPYLR7 agonist 58.5
CCC(C(=O)N(CC(=O)Nc1cc(-c2ccccc2)nn1-c1ccc(F)cc1)C(C)C)c1ccccc1 (stereo not drawn)	none (no result: NPYLR7 agonist)
COc1ccc(CCNC(=O)c2ccc(-c3cc(-c4cccc(C(F)(F)F)c4)n[nH]3)cc2)cc1	none
COCCOc1ccc(NS(=O)(=O)c2cn(C)c(Cl)n2)cn1	NPYLR7 agonist 99 (no result: mcGAS inh)
COC(=O)C1=C(C)NC2=C(C(=O)CC(c3ccccc3)C2)C1c1ccc2c(c1)OCO2 (stereo not drawn)	none
COc1ccccc1CCNC(=O)c1ccc(Cn2c(C)nc3ccccc32)o1	NPYLR7 agonist 64.2 (no result: mcGAS inh)
O=C1c2ccccc2C(=O)C1c1ccnc2ccccc12	NPYLR7 agonist 103
Nc1nc(Nc2ccccc2)nc2c1ncn2[C@@H]1O[C@H](CO)[C@H](O)C1O (stereo partly drawn)	none
COc1ccc(-n2nnc3c(N4CCN(C(=O)C(C)(C)C)CC4)ncnc32)cc1	none
CCOC(=O)c1sc(NC(=O)c2cc(C)no2)nc1C	none
O=C(COC(=O)C=Cc1ccco1)COC(=O)C=Cc1ccco1	none (no result: mcGAS inh)
CCN1CC=C2C(C#N)C(=N)C(C#N)(C#N)C(c3cccs3)C2C1 (stereo not drawn)	NPYLR7 agonist 49.9
Cc1ccc2nc(Cn3cnc4c(Cl)cc(Cl)cc4c3=O)cc(=O)n2c1	NPYLR7 agonist 61 (no result: mcGAS inh)
Cc1nc2nc(-c3cccc(Cl)c3)cc(C(=O)O)c2[nH]1	none
CCCN=Cc1c(-c2ccccc2)[nH]n(-c2nc3ccccc3s2)c1=O	hcGAS lum 54
COC(=O)c1cccc(C(=O)N(C)Cc2ccncc2C)c1	none (no result: mcGAS inh)
O=[N+]([O-])c1ccc(-n2nc3ccc4nonc4c3n2)cc1	NPYLR7 agonist 81
COc1ccc(C(=O)N(Cc2ccccc2)C2CCC(NC(=O)C3CCN(C(=O)c4ccc(Cl)cc4)CC3)CC2)cc1 (stereo not drawn)	none
Cc1cc(C)c(CNC(=O)C=Cc2cccs2)c(=O)[nH]1	none (no result: mcGAS inh)
FC(F)n1ccc2ccccc21	none
CCn1nc(-c2cc(Br)cs2)nc2c(=O)n(C)c(=O)nc1-2	mcGAS inh 60
COc1ccc(C(=O)N(Cc2ccccc2)C2CCC(NC(=O)C3CCN(C(=O)c4ccccc4Cl)CC3)CC2)cc1 (stereo not drawn)	NPYLR7 agonist 45
Cc1cc(C)cc(-c2nnc(SCc3cc4c(cc3Br)OCO4)o2)c1	none
N#CC1C(=N)Oc2cc(N)ccc2C1c1ccc(Cl)cc1Cl (stereo not drawn)	none (no result: mcGAS inh)
O=C1CCC(C(=O)N2CCCC(CCc3ccc(F)c(F)c3)C2)=NN1 (stereo not drawn)	none (no result: mcGAS inh)
COc1ccccc1NC(=O)N(Cc1nnc2n1CCCCC2)c1ccccc1	none (no result: mcGAS inh)
Cc1cc(C(=O)NCCc2ccccc2)n2nc(C(C)(C)C)cc2n1	none
CN1CCCC2(CCN(C(=O)CC34CC5CC(CC(O)(C5)C3)C4)C2)C1=O (stereo not drawn)	none
COc1ccc2nc3cc(Cl)ccc3c(Nc3cc(CN4CCCC4)c(O)c(CN4CCCC4)c3)c2n1	hcGAS lum 44.6 (no result: mcGAS inh)
CCC(C(=O)N(Cc1cc(N)ccc1N(C)C)CC1CC1)c1ccccc1 (stereo not drawn)	none (no result: mcGAS inh)

Screening results from PubChem.
